The source of these data is PubChem BioAssay.

Assay [1] is described as follows: compounds altering circadian rhythm period length – cell-based, LOPAC library, luminescence reporter (AID 2774).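 Note: values are relative to mean of DMSO wells on each plate.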 To be noted: circadian reporter cells, at 7 µM, actives lie on both sides.
Assay [2] concerns Hepatitis C virus NS3 helicase. The experiment in a line: blockers of NS3h binding to ssDNA – biochemical, fluorescence polarization, LOPAC1280 library, primary screen (AID 687035; in the data active = inhibition above about 37%). To be noted: Purified HCV NS3 helicase, Cy5-dT15 ssDNA binding fluorescence polarization; stronger effect = higher value; concentration not given here. (In general: Polarisation of emitted light reports the rotation of a fluorescent probe.)

The nature of assay [3]: compounds altering Cy5-DNA-NS3h complex signal – biochemical, LOPAC1280, artefact control for HCV NS3 helicase inhibitor project (AID 687037). To be noted: Cy5-DNA-NS3h complex fluorescence interference counterscreen.
The nature of assay [4]: viability loss with induced miR-34 in A549 – imaging, A549 dox-inducible miR-34, nuclei and caspase counts, primary screen (AID 1347080;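 active = compounds whose cell count with miR-34 switched on is under 0.7 times the count with it off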). Particulars: A549 miR-34 inducible, Hoechst nuclei count, 48 h.
The nature of assay [5]: blockers of cellular phospholipid synthesis – cell-based, LOPAC library, screen 4, primary screen (AID 1347384). To be noted: animal cells, phospholipid biosynthesis inhibition screen; at 10 µM.
A short description of assay [6]: MELAS cybrid and Rieske KO viability enhancers – cell-based, MELAS cybrids, Rieske KO mouse fibroblasts, CellTiter-Glo, primary screen (AID 1508586;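 active = mean z-score across replicates of 1.96 or higher in either the MELAS or the Rieske mutant cell line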;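 note: z relative to plate mean and SD of compound and empty wells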). Particulars: low glucose. On the technique in general: In ATP-based viability assays light output follows the ATP content of the culture.
Assay [7] is described as follows: galactose survival enhancers in mitochondrial complex I cybrids – cell-based, galactose medium, ATP luminescence, primary screen (AID 1645843;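 active = z-score of at least 1.8 in each of two replicates, scored against plate mean and spread of sample wells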;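 note: positive z means more ATP and so rescue of galactose-driven cybrid death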). Particulars: complex I mutant cybrid cells, 72 h, stronger effect = higher value.
A short description of assay [8]: compounds altering viability of human ES cells (AID 493140).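 Note: cells exposed to compounds for four days before counting.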 To be noted: human embryonic stem cell survival screen; stronger effect = higher value.
Assay [9] in a line: chitosan synthesis blockers in C. neoformans – flow cytometry, Cibacron Brilliant Red staining (AID 1347148).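 Note: compound exposure lasted three days at 37 degrees C.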 Particulars: Cryptococcus neoformans chitosan, stronger effect = lower value; at 10 µM unless noted. (A flow cytometer gives signals particle by particle.)
Setting [10] is: measured here: relative caspase fold change +Dox/-Dox.
The mark [11] stands for this setting: measured here: total cells with miR-34 induction, stronger effect = lower value.
Where [12] appears, read: measured here: total cells without miR-34 induction.

Values joined by “and” are separate entries in the source; they are usually repeats but may differ in a detail not shown here. Identical values can stand only once. Active and inactive are the calls of the source. Unless noted, the rule behind the calls is not given here.

On to `NC1CC1c1ccccc1` (stereo not drawn), for which, in assay [1], the period change was 0.03 h (inactive). Also, the inhibition in assay [2] is -1% (inactive). Besides, in assay [3], the fluorescence ratio (interference) was 1 (inactive). Also, the fold change in [4] (stronger effect = lower value) is 0.977 (inactive) and 0.888 (inactive); in [4] (setting [10]) it was 1.3 and 1.48. Further, the cell count in assay [4] (setting [11]) was 10200 and 8220; in [4] (setting [12]) it was 10400 and 9270. In addition, the result in assay [5] was inactive. Besides, the z-score was -0.158 (inactive) in assay [6] (MELAS cybrid survival, CellTiter-Glo 48 h, stronger effect = higher value); -0.299 in assay [6] (Rieske KO mouse fibroblast survival, CellTiter-Glo 72 h); 0.355 (inactive) in assay [7].
On to `C[C@@H]1O[C@H](C[N+](C)(C)C)C[C@H]1O`, for which the period change in [1] was -0.03 h (inactive). The inhibition in assay [2] was -2% (inactive). For the same compound, the fluorescence ratio (interference) in assay [3] is 1 (inactive). Further, the fold change was 1.05 (inactive) in [4] (stronger effect = lower value) and 1.87 in assay [4] (setting [10]). Moreover, the cell count in assay [4] (setting [11]) was determined as 10900; in assay [4] (setting [12]), 10400. The call in [5] was inactive. In addition, in assay [7], the z-score was 0.675 (inactive).
As for `N[C@@]1(C(=O)O)CC[C@@H](C(=O)O)C1`, in assay [1], the period change was -0.105 h (inactive). In addition, the inhibition in assay [2] was -5% (inactive). For the same compound, the fluorescence ratio (interference) in assay [3] is 1 (inactive). The fold change in assay [4] (stronger effect = lower value) was 1.04 (inactive); in [4] (setting [10]), 2.1. Further, the cell count was determined as 10500 in assay [4] (setting [11]) and 10000 in assay [4] (setting [12]). Besides, the result in [5] was inactive. For the same compound, the z-score in assay [7] was 0.225 (inactive).
As to `N#CC(=Cc1ccc(O)c(O)c1)C(N)=S`, the period change in [1] is -0.06 h (inactive). Besides, in [2], the inhibition is 3% (inactive). The fluorescence ratio (interference) in [3] was 0.9 (inactive). In addition, the figures for the fold change in assay [4] (stronger effect = lower value) and in assay [4] (setting [10]) were 0.981 (inactive) and 1.34, respectively. In addition, the cell count worked out at 9410 in assay [4] (setting [11]) and 9590 in [4] (setting [12]). For the same compound, in assay [5], the outcome was inactive. Moreover, in [7], the z-score is -0.465 (inactive).
Take `C=CCN1CC[C@]23CCCCC2[C@H]1Cc1ccc(O)cc13` (stereo partly drawn): in [1], the period change is 0.175 h (inactive). Moreover, in assay [2], the inhibition is -4% (inactive). For the same compound, the fluorescence ratio (interference) in assay [3] is 1 (inactive). The fold change in [4] (stronger effect = lower value) is 1.09 (inactive); in assay [4] (setting [10]), 0.636. Moreover, the cell count in [4] (setting [11]) stood at 10900; in [4] (setting [12]), 10000. For the same compound, in [5], the outcome was inactive. Moreover, the z-score in assay [7] was -0.095 (inactive).
Consider `C[C@]12Cc3cn4c(nc3C=C1CCC1C2CC[C@@]2(C)[C@H]1CC[C@@]2(O)C#N)nc1ccccc14` (stereo partly drawn), for which the period change in assay [1] is 0.285 h (inactive). Further, the inhibition in assay [2] was 0% (inactive). In addition, in [3], the fluorescence ratio (interference) is 1 (inactive). The fold change in assay [4] (stronger effect = lower value) is 1.02 (inactive); in assay [4] (setting [10]), 0.934. The figures for the cell count in assay [4] (setting [11]) and in assay [4] (setting [12]) were 1380 and 1350, respectively. Besides, in assay [5], the call was inactive. For the same compound, the z-score in [7] is -0.25 (inactive).
For the compound `CCCCCC1OC1C/C=C\CCCCCCCC(=O)O` (stereo not drawn), the survival in assay [8] is 100 (inactive). For the same compound, the fold change in assay [4] (stronger effect = lower value) was 0.986 (inactive); in assay [4] (setting [10]), 1.2. The cell count in assay [4] (setting [11]) was 5980; in [4] (setting [12]) it was 6070. Further, in assay [9], the fold fluorescence is 4.22 [at 1 µM] (inactive).
For the compound `CCCCC/C=C\C/C=C\C/C=C\CCCCCCC(=O)NCCO`, the survival in assay [8] is 87.2 (inactive). Moreover, the fold change in assay [4] (stronger effect = lower value) is 0.972 (inactive) and 1.13 (inactive); in assay [4] (setting [10]) it was 1.55 and 0.675. Besides, the cell count in assay [4] (setting [11]) was 5830 and 6550; in assay [4] (setting [12]), 5990 and 5800. The fold fluorescence in assay [9] was 5.22 (inactive).

Broadly, the inhibition is the relative decrease from the control value, in per cent.
